# According to PubChem BioAssay (NCATS):
# Several values for one entry are separate records, joined by “and”; a condition that tells them apart may be missing. Equal entries are not always repeated. Results filed as inconclusive are left out. Activity calls are given as the source filed them. Unless noted, calls follow the shape of the dose curve; as a rule, active = well fitted inhibition curve with a large enough effect; inconclusive = small, poorly fitted or top-dose-only effect; inactive = flat fitted curve, though single readings scatter.
# Experiments:
# [1] = qHTS drug screen for cell cycle checkpoint inhibitors in PARPi-resistant BRCA-mutant ovarian cancer cell lines. (AID 1963452; calls by dose curve; also: potency is read from the fitted curve at half-maximal effect); conditions: PEO1/OlaR viability, CellTiter-Glo luminescence, 96 h; for Z-AUC: stronger effect = lower value
# How it was run: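 PEO1, PEO4 and PEO1/OlaR ovarian cancer cells, 600 per well, exposed 96 h at 37C to a dilution series. Viability read by CellTiter-Glo luminescence, normalized to DMSO and empty wells; activity summarized as Z-AUC.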
# [2] = qHTS for identification of novel therapeutic agents for treatment of microphthalmiaassociated transcription factor (MiT) renal cell carcinoma (RCC) (AID 1963991; calls by dose curve; also: potency is read from the fitted curve at half-maximal effect); conditions: CellTiter-Glo, 48 h; for z-score: stronger effect = lower value
# How it was run: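 Three TFE3-fusion RCC lines (UOK109, UOK124, UOK145), 500 cells/well in complete medium, were treated with MIPE 4.0 compounds for 48 hours at 37 C. Viability was by CellTiter-Glo luminescence, normalized to DMSO (100%) and empty wells (0%); curves fitted over 11 concentrations.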
# [3] = qHTS profiling for inhibitors of Plasmodium falciparum proliferation (AID 504749);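 also: 0% = DMSO vehicle and full inhibition = artemisinin control; nearly all actives have a fitted effect of over 60% in size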; conditions: P. falciparum in erythrocytes, SYBR Green DNA, 72 h
# How it was run: (§1)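 SYBR Green fluorescence of parasite DNA, read after lysis and overnight dark incubation, measured growth over 72 h in erythrocyte culture at 0.3% parasitemia and 2.5% hematocrit. Data normalised to DMSO and 0.29 uM artemisinin, with plate-drift correction.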
# 3D7 = assay: as above; conditions: P. falciparum in erythrocytes, SYBR Green DNA, 72 h; series mostly up to 28.7 µM
# How it was run: as §1
# 7G8 = assay: as above; conditions: P. falciparum in erythrocytes, SYBR Green DNA, 72 h; series mostly up to 28.7 µM
# How it was run: as §1
# AA1029 = assay: as above; conditions: P. falciparum in erythrocytes, SYBR Green DNA, 72 h; series mostly up to 28.7 µM
# How it was run: as §1
# AS120 = assay: as above; conditions: P. falciparum in erythrocytes, SYBR Green DNA, 72 h; series mostly up to 28.7 µM
# How it was run: as §1
# ATS189 = assay: as above; conditions: P. falciparum in erythrocytes, SYBR Green DNA, 72 h; series mostly up to 28.7 µM
# How it was run: as §1
# ATS95 = assay: as above; conditions: P. falciparum in erythrocytes, SYBR Green DNA, 72 h; series mostly up to 28.7 µM
# How it was run: as §1
# C2A = assay: as above; conditions: P. falciparum in erythrocytes, SYBR Green DNA, 72 h; series mostly up to 28.7 µM
# How it was run: as §1
# CP185 = assay: as above; conditions: P. falciparum in erythrocytes, SYBR Green DNA, 72 h; series mostly up to 28.7 µM
# How it was run: as §1
# CP191 = assay: as above; conditions: P. falciparum in erythrocytes, SYBR Green DNA, 72 h; series mostly up to 28.7 µM
# How it was run: as §1
# CP192 = assay: as above; conditions: P. falciparum in erythrocytes, SYBR Green DNA, 72 h; series mostly up to 28.7 µM
# How it was run: as §1
# [4] = measured here: PEO1 parental Z-AUC
# [5] = TFE3-RCC UOK109 viability, measured here: UOK109 Z-AUC
# [6] = TFE3-RCC viability, measured here: UOK124 Z-AUC
# [7] = TFE3-RCC viability, measured here: UOK145 Z-AUC
# [8] = at 28.7 µM (top of the series), parasite line A
# [9] = at 28.7 µM (top of the series), parasite line B
structure (smiles),measurement,setting,value
C[C@H]1c2cccc(O)c2C(O)=C2C(=O)[C@]3(O)C(O)=C(C(N)=O)C(=O)[C@@H](N(C)C)[C@@H]3[C@@H](O)[C@@H]21,Z-AUC,[1],0.309 (inactive) and -0.104 (inactive)
same,Z-AUC,[1]; [4],0.47 and 0.545
same,Z-AUC,[1]; measured here: PEO4 Z-AUC,0.542 and 0.724
Cc1ccccc1N1C(=O)c2cc(S(N)(=O)=O)c(Cl)cc2NC1C (stereo unspecified),Z-AUC,[1],-0.939 (inactive)
same,Z-AUC,[1]; [4],-0.663
same,Z-AUC,[1]; measured here: PEO4 Z-AUC,-0.859
same,z-score,[2]; [5],0.956
same,z-score,[2]; [6],0.478
same,z-score,[2]; [7],-0.147
COc1nc(C)nc(Cl)c1NC1=NCCN1,Z-AUC,[1],-0.0792 (inactive)
same,Z-AUC,[1]; [4],-0.161
same,Z-AUC,[1]; measured here: PEO4 Z-AUC,0.307
same,z-score,[2]; [5],0.168
same,z-score,[2]; [6],0.306
same,z-score,[2]; [7],0.251
same,"activity, negative = inhibition","[3]; at 12.8 µM (top of the series), parasite line A",1.48% (inactive)
same,"activity, negative = inhibition","[3]; at 12.8 µM (top of the series), parasite line B",0.89% (inactive)
same,Potency,3D7,inactive
same,Potency,7G8,inactive
same,Potency,AA1029,inactive
same,Potency,AS120,inactive
same,Potency,ATS189,inactive
same,Potency,ATS95,inactive
same,Potency,C2A,inactive
same,Potency,CP185,inactive
same,Potency,CP191,inactive
same,Potency,CP192,inactive
CCC1(C)CC(=O)NC1=O (stereo unspecified),Z-AUC,[1],1.49 (inactive)
same,Z-AUC,[1]; [4],1.31
same,Z-AUC,[1]; measured here: PEO4 Z-AUC,1.61
same,z-score,[2]; [5],0.867
same,z-score,[2]; [6],0.609
same,z-score,[2]; [7],0.715
CCc1cccc2c3c([nH]c12)C(CC)(CC(=O)O)OCC3 (stereo unspecified),Z-AUC,[1],0.208 (inactive)
same,Z-AUC,[1]; [4],0.962
same,Z-AUC,[1]; measured here: PEO4 Z-AUC,0.882
same,z-score,[2]; [5],0.838
same,z-score,[2]; [6],0.432
same,z-score,[2]; [7],0.577
CC(C)(C)C(=O)Oc1ccc(S(=O)(=O)Nc2ccccc2C(=O)NCC(=O)O)cc1,Z-AUC,[1],1.22 (inactive)
same,Z-AUC,[1]; [4],0.948
same,Z-AUC,[1]; measured here: PEO4 Z-AUC,1.16
same,z-score,[2]; [5],0.584
same,z-score,[2]; [6],0.0353
same,z-score,[2]; [7],0.435
same,"activity, negative = inhibition",[3]; [8],-0.829% (inactive)
same,"activity, negative = inhibition",[3]; [9],7.95% (inactive)
same,Potency,3D7,inactive
same,Potency,7G8,inactive
same,Potency,AA1029,inactive
same,Potency,AS120,inactive
same,Potency,ATS189,inactive
same,Potency,ATS95,inactive
same,Potency,C2A,inactive
same,Potency,CP185,inactive
same,Potency,CP191,inactive
same,Potency,CP192,inactive
COC(=O)Nc1nc2ccc(C(=O)c3cccs3)cc2[nH]1,Potency,[1],69.2 nM (active)
same,Z-AUC,[1]; [4],-1.94
same,Z-AUC,[1]; measured here: PEO4 Z-AUC,-1.92
same,Potency,"[2]; TFE3-RCC UOK109 viability, active = Z-AUC below -0.8 in all three lines",8.33 nM (active)
same,z-score,[2]; [5],-2.2
same,z-score,[2]; [6],-3.02
same,z-score,[2]; [7],-1.81
same,"activity, negative = inhibition",[3]; [8],-6.79% (inactive)
same,"activity, negative = inhibition",[3]; [9],11.2% (inactive)
same,Potency,3D7,inactive
same,Potency,7G8,inactive
same,Potency,AA1029,inactive
same,Potency,AS120,inactive
same,Potency,ATS189,inactive
same,Potency,ATS95,inactive
same,Potency,CP185,inactive
same,Potency,CP191,inactive
same,Potency,CP192,inactive
CC(C)Cc1ccc(C(C)C(=O)O)cc1 (stereo unspecified),Z-AUC,[1],1.42 (inactive)
same,Z-AUC,[1]; [4],1.49
same,Z-AUC,[1]; measured here: PEO4 Z-AUC,1.2
same,z-score,[2]; [5],0.767
same,z-score,[2]; [6],0.849
same,z-score,[2]; [7],0.507
same,"activity, negative = inhibition",[3]; [8],5.92% (inactive)
same,"activity, negative = inhibition",[3]; [9],6.46% (inactive)
same,Potency,3D7,inactive
same,Potency,7G8,inactive
same,Potency,AA1029,inactive
same,Potency,AS120,inactive
same,Potency,ATS189,inactive
same,Potency,ATS95,inactive
same,Potency,C2A,inactive
same,Potency,CP185,inactive
same,Potency,CP191,inactive
same,Potency,CP192,inactive
CN(C)C(=O)C(CCN1CCC(O)(c2ccc(Cl)cc2)CC1)(c1ccccc1)c1ccccc1,Z-AUC,[1],-1.16 (inactive)
same,Z-AUC,[1]; [4],-0.647
same,Z-AUC,[1]; measured here: PEO4 Z-AUC,-0.794
